Measured values taken from PubChem BioAssay (Tox21).
Results filed as inconclusive are left out. A call without a number means that no potency is given here. Some compounds were tested as several samples or in several runs, with calls that do not always agree. Activity calls are given as the source filed them. Calls come from the whole dose curve.

What was measured:
[1] = biological target: Acetylcholinesterase (Homo sapiens) (UniProt P22303); assay: Acetylcholinesterase (AChE) small molecule antagonists: colormetric cell-based qHTS assay (AID 1347395); note: nearly all actives have a fitted effect of over 30% in size; note: potency is the fitted concentration of half-maximal effect
How it was run: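 In this cell-based qHTS, attached SH-SY5Y cells were treated with test chemicals for 30 min, after which acetylthiocholine hydrolysis was followed by DTNB colour development over 90 min at 37 C.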

[2] = biological target: Acetylcholinesterase (Homo sapiens) (UniProt P22303); assay: Acetylcholinesterase (AChE) small molecule antagonists: enzyme-based qHTS assay (AID 1347397); settings: Potency: AChE enzyme activity inhibition; outcome: AChE enzyme activity inhibition; note: nearly all actives have a fitted effect of over 55% in size; note: potency is the fitted concentration of half-maximal effect
How it was run: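 Human recombinant acetylcholinesterase; substrate acetylthiocholine; thiocholine quantified with DTNB (colorimetric). Compound preincubation 30 min RT; reaction 10 min RT.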

[3] = biological target: Acetylcholinesterase (Homo sapiens) (UniProt P22303); assay: Acetylcholinesterase (AChE) small molecule antagonists: fluorescence cell-based qHTS assay (AID 1347398); settings: Potency: AChE activity; outcome: AChE activity; note: nearly all actives have a fitted effect of over 50% in size; note: potency is the fitted concentration of half-maximal effect
How it was run: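 Thiocholine generated from acetylthiocholine by SH-SY5Y cell AChE is detected with Thiolite Green (Ex/Em 490/520 nm) after 40 min at room temperature, following 30 min compound pretreatment at 37 C.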

[4] = biological target: Acetylcholinesterase (Homo sapiens) (UniProt P22303); assay: Acetylcholinesterase (AChE) small molecule antagonists: enzyme-based qHTS assay with human liver microsomes (AID 1347399); settings: Potency: qHTS inhibition; outcome: qHTS inhibition; note: nearly all actives have a fitted effect of over 60% in size
How it was run: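 Recombinant human AChE (50 mU/mL in the enzyme mix) and human liver microsomes (0.25 mg/mL final) were preincubated with compound and NADPH (0.25 mg/mL final) for 30 min at 37 C. Acetylthiocholine/DTNB was then added; thiocholine was read colorimetrically after 10 min at room temperature.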

Sequence of Acetylcholinesterase (Homo sapiens) (P22303 whole entry, looked up): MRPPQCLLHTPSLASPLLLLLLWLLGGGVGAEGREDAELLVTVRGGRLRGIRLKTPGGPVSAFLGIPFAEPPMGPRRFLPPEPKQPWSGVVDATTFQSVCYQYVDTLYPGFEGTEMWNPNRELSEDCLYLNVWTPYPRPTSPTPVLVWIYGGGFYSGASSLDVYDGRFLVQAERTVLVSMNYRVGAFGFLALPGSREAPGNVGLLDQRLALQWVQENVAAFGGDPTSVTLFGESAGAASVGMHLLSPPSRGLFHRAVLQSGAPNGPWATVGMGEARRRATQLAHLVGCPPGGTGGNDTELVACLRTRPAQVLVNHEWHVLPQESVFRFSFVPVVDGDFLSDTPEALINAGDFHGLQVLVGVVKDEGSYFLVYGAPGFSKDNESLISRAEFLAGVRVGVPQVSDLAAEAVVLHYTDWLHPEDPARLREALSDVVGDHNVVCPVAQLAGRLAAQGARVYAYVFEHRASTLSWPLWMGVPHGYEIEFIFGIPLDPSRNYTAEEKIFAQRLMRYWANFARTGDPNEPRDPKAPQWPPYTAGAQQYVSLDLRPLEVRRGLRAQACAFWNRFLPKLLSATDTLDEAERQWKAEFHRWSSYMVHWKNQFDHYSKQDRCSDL

`Cc1onc(-c2ccccc2)c1C(=O)Cl` was tested, and the Potency [1] was “inactive”, the Potency [2] was “inactive” and the Potency [3] was “inactive”. For the same compound, the Potency [4] was “inactive”.

In the case of `CCC(C)(C)C`, the Potency [1] is reported as “inactive”, the Potency [2] is reported as “inactive” and the Potency [3] is reported as “inactive”. For the same compound, the Potency [4] was “inactive”.

For `O=C(O)CCCCCCCCC(=O)O`, the Potency [1] was “inactive”, the Potency [2] was “inactive” and the Potency [3] was “inactive”. For the same compound, the Potency [4] was “inactive”.

With `Cc1ccc(C(C)C)c(O)c1` the Potency [1] was “inactive”, the Potency [2] was “inactive” and the Potency [3] was “inactive”. For the same compound, the Potency [4] was “inactive”.

`CC/C=C\CCOC(=O)CC` was tested, and the Potency [1] was “inactive”, the Potency [2] was “inactive” and the Potency [3] was “inactive”. The Potency [4] was “inactive”.

In the case of `CCCCCCS`, the Potency [1] is reported as “inactive”, the Potency [2] is reported as “inactive” and the Potency [3] is reported as “inactive”. The Potency [4] was “inactive”.

In the case of `CC(C)=CC(=O)O`, the Potency [1] is reported as “inactive”, the Potency [2] is reported as “inactive” and the Potency [3] is reported as “inactive”. The Potency [4] was “inactive”.

For `CCSC(=O)N(CC(C)C)CC(C)C`, the Potency [1] was “inactive”, the Potency [2] was “inactive” and the Potency [3] was “inactive”. For the same compound, the Potency [4] was “inactive”.

`CCCCCCCCCCCCCCCCCCN(C)C` was tested, and the Potency [1] was “inactive”, the Potency [2] was “inactive” and the Potency [3] was “inactive”. For the same compound, the Potency [4] was “inactive”.

With `CN1CN(C)CN(C)C1` the Potency [1] was “inactive”, the Potency [2] was “inactive” and the Potency [3] was “inactive”. For the same compound, the Potency [4] was “inactive”.

With `C=C(C)C(=O)OCCOCCOCCOC(=O)C(=C)C` the Potency [1] was “inactive”, the Potency [2] was “inactive” and the Potency [3] was “inactive”. The Potency [4] was “inactive”.

With `CC(N)C12CC3CC(CC(C3)C1)C2` (centres undefined) the Potency [1] was “inactive”, the Potency [2] was “inactive” and the Potency [3] was “inactive”. For the same compound, the Potency [4] was “inactive”.

`O=C(Oc1ccccc1)Oc1ccccc1` was tested, and the Potency [1] was “inactive”, the Potency [2] was “inactive” and the Potency [3] was “inactive”. For the same compound, the Potency [4] was “inactive”.

For `CCO[Si](OCC)(OCC)c1ccccc1`, the Potency [1] was “inactive”, the Potency [2] was “inactive” and the Potency [3] was “inactive”. The Potency [4] was “inactive”.

`Cc1cccc(S(=O)(=O)O)c1C` was tested, and the Potency [1] was “inactive”, the Potency [2] was “inactive” and the Potency [3] was “inactive”. For the same compound, the Potency [4] was “inactive”.

In the case of `CCN(CC)c1ccc2c(C)cc(=O)oc2c1`, the Potency [1] is reported as “inactive”, the Potency [2] is reported as “inactive” and the Potency [3] is reported as “inactive”. For the same compound, the Potency [4] was “inactive”.

For `CC(C)(Oc1ccc(Cl)cc1)C(=O)OCCCOC(=O)C(C)(C)Oc1ccc(Cl)cc1`, the Potency [1] was “inactive”, the Potency [2] was “inactive” and the Potency [3] was “inactive”. The Potency [4] was “inactive”.

For `c1ccc2c(c1)Oc1ccccc1S2`, the Potency [1] was “inactive”, the Potency [2] was “inactive” and the Potency [3] was “inactive”. The Potency [4] was “inactive”.

With `O=C(Cn1ccnc1[N+](=O)[O-])NCc1ccccc1` the Potency [1] was “inactive”, the Potency [2] was “inactive” and the Potency [3] was “inactive”. The Potency [4] was “inactive”.

For `C1CCCCC1`, the Potency [1] was “inactive”, the Potency [2] was “inactive” and the Potency [3] was “inactive”. For the same compound, the Potency [4] was “inactive”.

With `CNC[C@H](O)c1ccc(O)c(O)c1` the outcome [1] was “inactive”, the outcome [2] was “inactive” and the outcome [3] was “inactive”. The outcome [4] was “inactive”.

For `c1c[nH]cn1`, the Potency [1] was “inactive”, the Potency [2] was “inactive” and the Potency [3] was “inactive”. For the same compound, the Potency [4] was “inactive”.

In the case of `O=[N+]([O-])c1ccc(/C=C/c2ccc([N+](=O)[O-])cc2S(=O)(=O)O)c(S(=O)(=O)O)c1`, the Potency [1] is reported as “inactive”, the Potency [2] is reported as “inactive” and the Potency [3] is reported as “inactive”. The Potency [4] was “inactive”.

In the case of `N[C@@H](CCC(=O)O)C(=O)O`, the Potency [1] is reported as “inactive”, the Potency [2] is reported as “inactive” and the Potency [3] is reported as “inactive”. For the same compound, the Potency [4] was “inactive”.

`CCCCOCC(C)O` (centres undefined) was tested, and the Potency [1] was “inactive”, the Potency [2] was “inactive” and the Potency [3] was “inactive”. The Potency [4] was “inactive”.

`O=[N+]([O-])c1ccc(O)cc1` was tested, and the Potency [1] was “inactive”, the Potency [2] was “inactive” and the Potency [3] was “inactive”. The Potency [4] was “inactive”.

`C=CCCCCCCCCOC(C)=O` was tested, and the Potency [1] was “inactive”, the Potency [2] was “inactive” and the Potency [3] was “inactive”. For the same compound, the Potency [4] was “inactive”.

`NC(=O)N1C(=O)C(C(=O)c2cc(Cl)cs2)c2cc(F)c(Cl)cc21` (centres undefined) was tested, and the Potency [1] was “inactive”, the Potency [2] was “inactive” and the Potency [3] was “inactive”. The Potency [4] was “inactive”.

`O=C(O)P(=O)(O)O` was tested, and the Potency [1] was “inactive”, the Potency [2] was “inactive” and the Potency [3] was “inactive”. The Potency [4] was “inactive”.

`CCC(C)(C)C(=O)O[C@H]1C[C@@H](C)C=C2C=C[C@H](C)[C@H](CC[C@@H]3C[C@@H](O)CC(=O)O3)[C@H]21` was tested, and the Potency [1] was “inactive”, the Potency [2] was “inactive” and the Potency [3] was “inactive”. For the same compound, the Potency [4] was “inactive”.

`Oc1cccc(-c2c3nc(c(-c4cccc(O)c4)c4ccc([nH]4)c(-c4cccc(O)c4)c4nc(c(-c5cccc(O)c5)c5ccc2[nH]5)CC4)C=C3)c1` was tested, and the Potency [1] was “inactive”, the Potency [2] was “inactive” and the Potency [3] was “inactive”. For the same compound, the Potency [4] was “inactive”.

For `Cc1cc2cc3c(C)cc(=O)oc3c(C)c2o1`, the Potency [1] was “inactive”, the Potency [2] was “inactive” and the Potency [3] was “inactive”. The Potency [4] was “inactive”.

With `C=COCC1CCC(CO)CC1` (centres undefined) the Potency [1] was “inactive”, the Potency [2] was “inactive” and the Potency [3] was “inactive”. The Potency [4] was “inactive”.

For `CCc1ncc(C)[nH]1`, the Potency [1] was “inactive”, the Potency [2] was “inactive” and the Potency [3] was “inactive”. For the same compound, the Potency [4] was “inactive”.

In the case of `O=C(O)/C=C/c1cnc[nH]1`, the Potency [1] is reported as “inactive”, the Potency [2] is reported as “inactive” and the Potency [3] is reported as “inactive”. The Potency [4] was “inactive”.

For `CC(C)COC(=O)c1ccccc1`, the Potency [1] was “inactive”, the Potency [2] was “inactive” and the Potency [3] was “inactive”. For the same compound, the Potency [4] was “inactive”.

`C=CCCC` was tested, and the Potency [1] was “inactive”, the Potency [2] was “inactive” and the Potency [3] was “inactive”. The Potency [4] was “inactive”.

`C=CCOC(=O)CC(C)C` was tested, and the Potency [1] was “inactive”, the Potency [2] was “inactive” and the Potency [3] was “inactive”. For the same compound, the Potency [4] was “inactive”.

With `CCOC(=O)NNc1nncc2ccccc12` the Potency [1] was “inactive”, the Potency [2] was “inactive” and the Potency [3] was “inactive”. For the same compound, the Potency [4] was “inactive”.

`CN(C)Cc1ccccc1` was tested, and the Potency [1] was “inactive”, the Potency [2] was “inactive” and the Potency [3] was “inactive”. The Potency [4] was “inactive”.

`CSc1ccc2c(c1)N(CCC1CCCCN1C)c1ccccc1S2` (centres undefined) was tested, and the Potency [1] was 70.7 µM (active), the Potency [2] was 79.3 µM (active) and inactive and the Potency [3] was 31.6 µM (active). For the same compound, the Potency [4] was “inactive”.
